PubChem BioAssay (NCATS)
Values joined by “and” are separate entries in the source; they are usually repeats but may differ in a detail not shown here. Equal entries are not always repeated. Inconclusive results are not listed. A structure can be active in one record and inactive in another. Active and inactive are the calls of the source. Calls come from the whole dose curve; as a rule, active = well fitted curve in the direction sought with a large enough effect; inconclusive = small, poorly fitted or top-dose-only effect, or another doubt; inactive = no such curve, though single readings can be large; an effect the other way counts as inactive or inconclusive. Non-standard residues stand in square brackets, D forms with d. Residues, ends and D or L forms follow the SMILES beside them. *: point of attachment. Sta = CC(C)C[C@H](N)[C@@H](O)CC(=O)O; Isovaleryl = CC(C)CC(=O)*

Key:
SC27B = experiment: qHTS profiling for inhibitors of Plasmodium falciparum proliferation (AID 504749); note: nearly all actives have a fitted effect of over 60% in size; note: potency is the fitted concentration of half-maximal effect; details: P. falciparum in erythrocytes, SYBR Green DNA, 72 h; series mostly up to 28.7 µM
Summary of the method: (§1)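 Parasite proliferation within erythrocytes, 72 h exposure. Endpoint: SYBR Green I fluorescence after overnight lysis at room temperature. Controls: 0.29 uM artemisinin, DMSO.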

TAB109 = experiment: as above; details: P. falciparum in erythrocytes, SYBR Green DNA, 72 h; series mostly up to 28.7 µM
Summary of the method: as §1

TAB113 = experiment: as above; details: P. falciparum in erythrocytes, SYBR Green DNA, 72 h; series mostly up to 28.7 µM
Summary of the method: as §1

TAB165 = experiment: as above; details: P. falciparum in erythrocytes, SYBR Green DNA, 72 h; series mostly up to 28.7 µM
Summary of the method: as §1

W2 = experiment: as above; details: P. falciparum in erythrocytes, SYBR Green DNA, 72 h; series mostly up to 28.7 µM
Summary of the method: as §1

CRL-7250 = normal cell line; experiment: Cytotoxic Profiling of Annotated Libraries Using Quantitative High-Throughput Screening (AID 1296008); details: Five cell lines viability, CellTiter-Glo ATP luminescence, 48-72 h; max response: stronger effect = lower value; note: nearly all actives have a fitted effect of over 60% in size; note: potency is the fitted concentration of half-maximal effect; for max response: % is set by controls: 0 for no effect and ±100 for the full control effect
Summary of the method: (§2)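 Compounds were pin-transferred onto cells and incubated 48 or 72 hr at 37 degree Celsius, 95% humidity. CellTiter-Glo was added, plates sat 10 min at room temperature, then ATP-coupled luminescence was imaged as the viability read-out.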

HEK293 = experiment: as above; details: Five cell lines viability, CellTiter-Glo ATP luminescence, 48-72 h; max response: stronger effect = lower value
Summary of the method: as §2

NIH3T3 [1] = experiment: as above; details: Five cell lines viability, CellTiter-Glo ATP luminescence, 48-72 h; max response: stronger effect = lower value
Summary of the method: as §2

MCC-13 = experiment: qHTS assay to identify novel small-molecules to repurpose for Merkel cell carcinoma treatment (AID 1296009); details: MCC and control cell lines, CellTiter-Glo viability, 72 h; series mostly up to 46 µM; note: nearly all actives have a fitted effect of over 60% in size; note: potency is the fitted concentration of half-maximal effect
Summary of the method: (§3)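 qHTS format: cells treated with library compounds in DMSO across 8 (NPC) or 11 (MIPE) concentrations. Readout after 72 hr at 37 degree celsius was CellTiter-Glo luminescence.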

MCC-26 = experiment: as above; details: MCC and control cell lines, CellTiter-Glo viability, 72 h; series mostly up to 46 µM
Summary of the method: as §3

MKL-1 = experiment: as above; details: MCC and control cell lines, CellTiter-Glo viability, 72 h; series mostly up to 46 µM
Summary of the method: as §3

MKL-2 = experiment: as above; details: MCC and control cell lines, CellTiter-Glo viability, 72 h; series mostly up to 46 µM
Summary of the method: as §3

NIH3T3 [2] = experiment: as above; details: MCC and control cell lines, CellTiter-Glo viability, 72 h; at 44.8 µM (top of the series) unless noted
Summary of the method: as §3

UISO = experiment: as above; details: MCC and control cell lines, CellTiter-Glo viability, 72 h; series mostly up to 46 µM
Summary of the method: as §3

WaGa = experiment: as above; details: MCC and control cell lines, CellTiter-Glo viability, 72 h; series mostly up to 46 µM
Summary of the method: as §3

C33A = experiment: Primary qHTS to identify gynecologic anti-cancer compounds using libraries of approved drugs and bioactive compounds (AID 1345084); details: Gynecologic cancer cell panel viability, ATPlite luminescence, 48 h; series mostly up to 57.5 µM; note: % is set by controls: 0 for no effect and ±100 for the full control effect; nearly all actives have a fitted effect of over 55% in size
Summary of the method: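 Cells, 1,000 per well, plated 16 h, then exposed 48 h at 37 C to compounds. Viability by ATPlite luminescence after 15 min at room temperature.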

HaCat [3] = experiment: Cytotoxic Profiling of Annotated Libraries Using Quantitative High-Throughput Screening (AID 1296008); details: Five cell lines viability, CellTiter-Glo ATP luminescence, 48-72 h; max response: stronger effect = lower value; note: nearly all actives have a fitted effect of over 60% in size; note: potency is the fitted concentration of half-maximal effect; for max response: % is set by controls: 0 for no effect and ±100 for the full control effect
Summary of the method: as §2

HEK293T = experiment: qHTS assay to identify novel small-molecules to repurpose for Merkel cell carcinoma treatment (AID 1296009); details: MCC and control cell lines, CellTiter-Glo viability, 72 h; at 44.8 µM (top of the series) unless noted; note: nearly all actives have a fitted effect of over 60% in size; note: potency is the fitted concentration of half-maximal effect
Summary of the method: as §3

KB-3-1 = experiment: Cytotoxic Profiling of Annotated Libraries Using Quantitative High-Throughput Screening (AID 1296008); details: Five cell lines viability, CellTiter-Glo ATP luminescence, 48-72 h; max response: stronger effect = lower value; note: nearly all actives have a fitted effect of over 60% in size; note: potency is the fitted concentration of half-maximal effect; for max response: % is set by controls: 0 for no effect and ±100 for the full control effect
Summary of the method: as §2

HACAT [4] = experiment: qHTS assay to identify novel small-molecules to repurpose for Merkel cell carcinoma treatment (AID 1296009); details: MCC and control cell lines, CellTiter-Glo viability, 72 h; at 44.8 µM (top of the series) unless noted; note: nearly all actives have a fitted effect of over 60% in size; note: potency is the fitted concentration of half-maximal effect
Summary of the method: as §3

CCCc1cc(=O)[nH]c(=S)[nH]1
inactive and 18.7 µM (active): Potency (WaGa)
inactive: Potency (SC27B) | Potency (TAB109) | Potency (TAB113) | Potency (TAB165) | Potency (W2) | max response (CRL-7250) 1.74% and -1.3% | max response (HEK293) 2.66% | outcome (NIH3T3 [1]) inactive; activator | Potency (MCC-13) | Potency (MCC-26) | Potency (MKL-1) | Potency (MKL-2) | outcome (NIH3T3 [2]) inactive; activator | Potency (UISO) | Potency (C33A)

CC1(C)C(=O)N(CCN2CCC(C(=O)c3ccc(F)cc3)CC2)c2ccccc21
inactive: max response (CRL-7250) 0.499% | outcome (HEK293) | max response (HaCat [3]) -16.9% | max response (NIH3T3 [1]) -5.82% | outcome (HEK293T) | Potency (MCC-13) | Potency (MKL-1) | Potency (MKL-2) | Potency (UISO) | Potency (WaGa)

CC(C)CC(=O)N[C@H](C(=O)N[C@H](C(=O)N[C@@H](CC(C)C)[C@@H](O)CC(=O)N[C@@H](C)C(=O)N[C@@H](CC(C)C)[C@@H](O)CC(=O)O)C(C)C)C(C)C (Isovaleryl-VV[Sta]A[Sta]-OH)
inactive: max response (CRL-7250) 0.655% | max response (HEK293) -5.42% | max response (KB-3-1) 15.7% and 7.23% | max response (NIH3T3 [1]) 0.118% | Potency (MCC-13) | Potency (MKL-1) | Potency (MKL-2) | Potency (UISO) | Potency (WaGa) | Potency (C33A)

Cc1cc(Cl)ccc1OCCCC(=O)NO
active: Potency (MKL-1) 14.8 µM
inactive: max response (CRL-7250) -2.51% | max response (HaCat [3]) 3.7% | outcome (KB-3-1) | Potency (MCC-13) | Potency (MCC-26)

CCCCN(CCCC)CCC(O)c1cc2c(Cl)cc(Cl)cc2c2cc(C(F)(F)F)ccc12 (stereo unspecified)
active: Potency (SC27B) 0.0126 µM | Potency (TAB109) 0.0071 µM | Potency (TAB113) 0.0079 µM | Potency (TAB165) 0.0079 µM
inactive: Potency (C33A)

Nc1nc(Cl)nc2c1ncn2[C@H]1C[C@H](O)[C@@H](CO)O1
inactive: Potency (SC27B) | Potency (TAB109) | Potency (TAB113) | Potency (TAB165)
active: Potency (HEK293) 2.35 µM | Potency (HaCat [3]) 1.32 µM | Potency (NIH3T3 [1]) 0.935 µM | Potency (MKL-1) 0.418 µM | Potency (MKL-2) 0.418 µM | Potency (UISO) 0.372 µM | Potency (WaGa) 0.418 µM

O=c1ccc2ccc(O)c(O)c2o1
inactive: outcome (HEK293) | outcome (HaCat [3]) | outcome (KB-3-1) | max response (NIH3T3 [1]) -1.87% | outcome (HACAT [4]) | outcome (HEK293T) | Potency (MCC-13) | Potency (UISO)

COc1c2occc2cc2ccc(=O)oc12
inactive: Potency (C33A)

C=CCc1cc(OC)c(O)c(C(=O)NCCO)c1
inactive: Potency (SC27B) | Potency (TAB109) | Potency (TAB113) | Potency (TAB165) | Potency (W2) | max response (HEK293) -0.342% | max response (HaCat [3]) -2.64% | outcome (HaCat [3]) | max response (NIH3T3 [1]) -1.28% and -4.54% | outcome (HACAT [4]) | Potency (MCC-13) | Potency (MCC-26) | Potency (MKL-1) | Potency (MKL-2) | Potency (UISO) | Potency (WaGa) | Potency (C33A)

CN(C)C(=O)[C@H](O)[C@H](Cc1ccccc1)NC(=O)c1cc2cc(Cl)ccc2[nH]1
active: Potency (UISO) 4.18 µM
inactive: outcome (CRL-7250) | max response (HaCat [3]) -6.71% | outcome (HaCat [3]) | max response (NIH3T3 [1]) -4.58% | outcome (NIH3T3 [1]) | outcome (HACAT [4]) | Potency (MCC-13) | Potency (MKL-2) | outcome (NIH3T3 [2]) | Potency (WaGa) | Potency (C33A)

NC(=NCc1ccccc1)NC(=O)c1nc(Cl)c(N)nc1N
inactive: max response (HEK293) -5.25% | outcome (HaCat [3]) inactive; activator | max response (KB-3-1) -6.74% | max response (NIH3T3 [1]) 3.69% | outcome (HACAT [4]) inactive; activator | Potency (MCC-13) | Potency (MCC-26) | Potency (MKL-1) | Potency (UISO) | Potency (WaGa)

CCCCCCCCCCCCCCCCCCCCCCO
inactive: Potency (SC27B) | Potency (TAB109) | Potency (TAB113) | Potency (TAB165) | Potency (W2) | outcome (CRL-7250) | max response (HEK293) 1.6% | max response (HaCat [3]) 4.38% | outcome (NIH3T3 [1]) | Potency (MCC-13) | Potency (MCC-26) | Potency (MKL-1) | Potency (MKL-2) | outcome (NIH3T3 [2]) | Potency (UISO) | Potency (WaGa)

O=C1c2ccccc2-c2n[nH]c3cccc1c23
active: Potency (MKL-1) 3.32 µM | Potency (WaGa) 2.64 µM
inactive: Potency (SC27B) | Potency (TAB109) | Potency (TAB113) | Potency (TAB165) | max response (KB-3-1) -0.484% | Potency (MCC-13)

O=c1cc(N2CCOCC2)oc2c(-c3ccccc3)cccc12
inactive: Potency (MCC-13) | Potency (MCC-26) | Potency (MKL-1) | Potency (MKL-2) | Potency (UISO) | Potency (WaGa)
